According to PMC7862700, “An all-to-all approach to the identification of sequence-specific readers for epigenetic DNA modifications on cytosine”:

Experiments:
Assay in all cases: DAPPL (digital affinity profiling via proximity ligation, sequencing); 10 mM Tris-HCl pH 7.5, 50 mM NaCl, 1 mM DTT, 4% glycerol, room temperature, 30 min; GST-TFs on glutathione beads, 16-mer random dsDNA library, 0.1% formaldehyde crosslink after washing; high values mean tight binding
FEV = target: T1, FEV (Homo sapiens, UniProt Q99581 1-238); details: protein: recombinant; tags: N-terminal GST; dsDNA, one strand shown
T1 sequence: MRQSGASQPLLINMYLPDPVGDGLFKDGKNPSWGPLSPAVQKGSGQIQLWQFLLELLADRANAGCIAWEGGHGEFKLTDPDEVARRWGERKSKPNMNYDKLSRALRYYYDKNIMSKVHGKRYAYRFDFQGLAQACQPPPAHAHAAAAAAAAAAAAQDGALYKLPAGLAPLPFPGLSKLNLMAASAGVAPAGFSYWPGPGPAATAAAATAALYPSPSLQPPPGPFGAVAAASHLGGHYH
Procedure, shortened: (§1)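 Sequencing on an Illumina NextSeq500 followed washing, crosslinking with 0.1% formaldehyde, proximity ligation (BsaI/T4 ligase, 1 h, 37 °C) and PCR amplification of pools that had been incubated for 30 min at room temperature with 200 nmole of a random double-stranded 16-mer DNA library in Tris/NaCl/DTT/glycerol buffer. Each pool held DNA-barcoded human transcription factors, expressed in yeast as GST fusions and captured on glutathione beads, plus a tag-only sample. Binding signal is a hexamer's read frequency for a factor divided by its frequency in the tag-only sample.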

ETV5 = ETV5 (Homo sapiens, UniProt P41161 1-510); details: protein: recombinant; tags: N-terminal GST; dsDNA, one strand shown
ETV5, sequence (P41161 whole entry): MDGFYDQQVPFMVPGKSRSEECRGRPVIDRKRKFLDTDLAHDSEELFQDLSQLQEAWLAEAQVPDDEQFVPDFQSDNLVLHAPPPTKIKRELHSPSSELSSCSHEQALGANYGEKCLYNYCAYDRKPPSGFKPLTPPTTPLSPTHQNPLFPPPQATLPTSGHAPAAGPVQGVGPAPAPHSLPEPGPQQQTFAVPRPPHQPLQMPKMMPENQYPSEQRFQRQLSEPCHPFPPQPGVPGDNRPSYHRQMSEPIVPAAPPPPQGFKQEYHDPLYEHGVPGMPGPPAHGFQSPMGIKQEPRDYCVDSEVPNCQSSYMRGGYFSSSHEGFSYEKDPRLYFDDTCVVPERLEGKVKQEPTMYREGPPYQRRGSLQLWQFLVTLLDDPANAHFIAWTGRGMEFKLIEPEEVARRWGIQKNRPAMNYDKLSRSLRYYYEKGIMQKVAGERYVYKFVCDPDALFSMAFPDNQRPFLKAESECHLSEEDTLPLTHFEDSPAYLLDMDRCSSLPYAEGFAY
Procedure, shortened: as §1

HSF1 = HSF1 (Homo sapiens, UniProt Q00613 1-529); details: protein: recombinant; tags: N-terminal GST; chain copies: 3; dsDNA, one strand shown
HSF1, sequence (Q00613 whole entry): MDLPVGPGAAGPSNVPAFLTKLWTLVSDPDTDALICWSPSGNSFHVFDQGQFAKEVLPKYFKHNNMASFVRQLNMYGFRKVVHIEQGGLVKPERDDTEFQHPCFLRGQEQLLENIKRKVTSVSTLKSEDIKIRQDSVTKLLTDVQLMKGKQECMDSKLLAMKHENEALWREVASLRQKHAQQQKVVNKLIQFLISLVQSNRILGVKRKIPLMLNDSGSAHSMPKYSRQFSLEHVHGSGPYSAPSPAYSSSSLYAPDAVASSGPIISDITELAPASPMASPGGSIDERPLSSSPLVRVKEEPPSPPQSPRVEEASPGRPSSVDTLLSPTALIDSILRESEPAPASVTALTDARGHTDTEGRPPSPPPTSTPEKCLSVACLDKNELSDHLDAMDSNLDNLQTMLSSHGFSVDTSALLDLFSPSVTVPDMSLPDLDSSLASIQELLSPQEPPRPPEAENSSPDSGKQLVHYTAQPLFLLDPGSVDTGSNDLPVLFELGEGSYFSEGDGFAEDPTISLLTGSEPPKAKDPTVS
Procedure, shortened: as §1

ELF4 = ELF4 (Homo sapiens, UniProt Q99607 1-663); details: protein: recombinant; tags: N-terminal GST; dsDNA, one strand shown
ELF4, sequence (Q99607 whole entry): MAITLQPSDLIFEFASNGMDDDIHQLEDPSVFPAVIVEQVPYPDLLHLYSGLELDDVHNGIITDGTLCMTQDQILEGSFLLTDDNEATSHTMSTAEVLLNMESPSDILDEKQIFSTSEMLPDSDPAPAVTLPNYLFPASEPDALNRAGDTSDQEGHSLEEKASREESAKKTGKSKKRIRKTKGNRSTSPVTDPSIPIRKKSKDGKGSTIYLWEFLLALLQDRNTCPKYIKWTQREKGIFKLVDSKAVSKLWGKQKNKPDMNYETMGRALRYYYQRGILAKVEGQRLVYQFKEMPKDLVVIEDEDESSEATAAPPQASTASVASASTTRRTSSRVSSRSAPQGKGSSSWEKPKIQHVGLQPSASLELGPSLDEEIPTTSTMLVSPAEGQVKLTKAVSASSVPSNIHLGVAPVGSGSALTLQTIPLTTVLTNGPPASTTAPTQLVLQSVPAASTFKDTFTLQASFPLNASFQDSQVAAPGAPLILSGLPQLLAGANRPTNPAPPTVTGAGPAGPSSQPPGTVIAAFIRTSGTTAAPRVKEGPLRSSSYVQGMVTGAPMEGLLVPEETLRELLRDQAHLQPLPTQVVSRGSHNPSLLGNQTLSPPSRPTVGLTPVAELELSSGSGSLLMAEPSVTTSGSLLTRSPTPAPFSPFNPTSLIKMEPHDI
Procedure, shortened: as §1

ETV2 = target: T2, ETV2 (Homo sapiens, UniProt O00321 1-342); details: protein: recombinant; tags: N-terminal GST; dsDNA, one strand shown
T2 sequence: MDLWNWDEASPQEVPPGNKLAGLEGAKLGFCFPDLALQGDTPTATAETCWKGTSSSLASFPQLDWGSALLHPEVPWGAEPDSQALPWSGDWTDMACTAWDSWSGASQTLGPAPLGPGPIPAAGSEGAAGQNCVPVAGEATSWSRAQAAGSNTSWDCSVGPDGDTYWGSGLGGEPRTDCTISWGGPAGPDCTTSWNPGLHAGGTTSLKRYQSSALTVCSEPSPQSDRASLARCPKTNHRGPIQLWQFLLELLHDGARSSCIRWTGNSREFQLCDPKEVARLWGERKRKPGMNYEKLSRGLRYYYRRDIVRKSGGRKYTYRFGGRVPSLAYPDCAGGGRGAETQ
Procedure, shortened: as §1

ELF3 = target: T3, ELF3 (Homo sapiens, UniProt P78545 1-371); details: protein: recombinant; tags: N-terminal GST; dsDNA, one strand shown
T3 sequence: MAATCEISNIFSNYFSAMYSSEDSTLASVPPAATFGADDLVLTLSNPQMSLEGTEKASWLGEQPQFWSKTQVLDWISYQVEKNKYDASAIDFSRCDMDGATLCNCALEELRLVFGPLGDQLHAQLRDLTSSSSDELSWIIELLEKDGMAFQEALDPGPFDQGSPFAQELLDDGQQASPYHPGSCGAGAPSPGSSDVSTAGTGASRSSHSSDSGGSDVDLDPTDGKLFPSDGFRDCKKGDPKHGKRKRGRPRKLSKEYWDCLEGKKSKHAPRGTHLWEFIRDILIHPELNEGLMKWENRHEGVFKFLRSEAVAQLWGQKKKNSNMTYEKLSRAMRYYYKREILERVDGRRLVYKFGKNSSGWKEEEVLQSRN
Procedure, shortened: as §1

CRX = CRX (Homo sapiens, UniProt O43186 1-299); details: protein: recombinant; tags: N-terminal GST; dsDNA, one strand shown
CRX, sequence (O43186 whole entry): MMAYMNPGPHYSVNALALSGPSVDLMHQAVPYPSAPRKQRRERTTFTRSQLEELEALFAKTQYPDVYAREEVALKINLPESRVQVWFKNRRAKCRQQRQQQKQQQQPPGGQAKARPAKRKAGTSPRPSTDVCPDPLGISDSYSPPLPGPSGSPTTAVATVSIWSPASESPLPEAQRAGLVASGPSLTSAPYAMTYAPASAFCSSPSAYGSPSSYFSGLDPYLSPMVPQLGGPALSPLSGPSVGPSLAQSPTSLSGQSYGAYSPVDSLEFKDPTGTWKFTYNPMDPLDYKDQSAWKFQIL
Procedure, shortened: as §1

ERF = target: T4, ERF (Homo sapiens, UniProt P50548 1-548); details: protein: recombinant; tags: N-terminal GST; dsDNA, one strand shown
T4 sequence: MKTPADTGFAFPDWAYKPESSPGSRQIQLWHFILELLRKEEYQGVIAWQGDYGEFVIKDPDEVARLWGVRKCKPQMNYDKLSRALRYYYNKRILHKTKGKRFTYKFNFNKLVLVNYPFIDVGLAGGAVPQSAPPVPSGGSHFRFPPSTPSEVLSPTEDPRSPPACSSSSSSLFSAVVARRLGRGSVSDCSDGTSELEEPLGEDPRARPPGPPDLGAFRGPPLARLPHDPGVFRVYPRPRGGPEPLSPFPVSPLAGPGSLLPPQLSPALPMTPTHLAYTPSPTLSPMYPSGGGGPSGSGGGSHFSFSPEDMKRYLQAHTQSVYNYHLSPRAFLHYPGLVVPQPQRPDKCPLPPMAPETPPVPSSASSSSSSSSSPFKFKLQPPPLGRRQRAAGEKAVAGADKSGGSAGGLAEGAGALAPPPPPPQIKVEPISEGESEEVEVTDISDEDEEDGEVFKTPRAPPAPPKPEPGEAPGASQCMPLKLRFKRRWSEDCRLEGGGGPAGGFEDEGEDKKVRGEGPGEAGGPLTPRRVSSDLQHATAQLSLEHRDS
Procedure, shortened: as §1

ETV3L = target: T5, ETV3L (Homo sapiens, UniProt Q6ZN32 1-361); details: protein: recombinant; tags: N-terminal GST; dsDNA, one strand shown
T5 sequence: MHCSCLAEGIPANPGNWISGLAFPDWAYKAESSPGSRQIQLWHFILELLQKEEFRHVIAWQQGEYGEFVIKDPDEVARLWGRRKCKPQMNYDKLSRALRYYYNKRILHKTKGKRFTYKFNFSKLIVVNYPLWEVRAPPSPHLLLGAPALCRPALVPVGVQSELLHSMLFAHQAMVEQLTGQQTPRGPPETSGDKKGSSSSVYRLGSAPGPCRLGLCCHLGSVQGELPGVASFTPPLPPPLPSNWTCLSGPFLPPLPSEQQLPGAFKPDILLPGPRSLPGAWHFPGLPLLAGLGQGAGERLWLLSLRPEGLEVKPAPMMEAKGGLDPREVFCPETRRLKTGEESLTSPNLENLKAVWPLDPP
Procedure, shortened: as §1

ETS2 = target: T6, ETS2 (Homo sapiens, UniProt P15036 1-469); details: protein: recombinant; tags: N-terminal GST; dsDNA, one strand shown
T6 sequence: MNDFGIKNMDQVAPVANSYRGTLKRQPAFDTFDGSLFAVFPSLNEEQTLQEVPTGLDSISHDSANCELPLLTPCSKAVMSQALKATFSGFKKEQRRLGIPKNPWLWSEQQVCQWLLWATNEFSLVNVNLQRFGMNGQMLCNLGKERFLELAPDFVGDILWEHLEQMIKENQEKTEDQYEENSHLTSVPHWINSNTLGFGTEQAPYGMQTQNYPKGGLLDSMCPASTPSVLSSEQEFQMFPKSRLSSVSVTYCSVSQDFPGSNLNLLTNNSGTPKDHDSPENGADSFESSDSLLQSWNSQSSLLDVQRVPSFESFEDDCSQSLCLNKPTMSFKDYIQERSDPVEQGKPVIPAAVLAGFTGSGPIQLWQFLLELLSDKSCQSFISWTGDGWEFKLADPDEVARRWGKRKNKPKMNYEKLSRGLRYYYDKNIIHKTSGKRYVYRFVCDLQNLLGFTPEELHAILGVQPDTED
Procedure, shortened: as §1

ETV7 = target: T7, ETV7 (Homo sapiens, UniProt Q9Y603 1-341); details: protein: recombinant; tags: N-terminal GST; dsDNA, one strand shown
T7 sequence: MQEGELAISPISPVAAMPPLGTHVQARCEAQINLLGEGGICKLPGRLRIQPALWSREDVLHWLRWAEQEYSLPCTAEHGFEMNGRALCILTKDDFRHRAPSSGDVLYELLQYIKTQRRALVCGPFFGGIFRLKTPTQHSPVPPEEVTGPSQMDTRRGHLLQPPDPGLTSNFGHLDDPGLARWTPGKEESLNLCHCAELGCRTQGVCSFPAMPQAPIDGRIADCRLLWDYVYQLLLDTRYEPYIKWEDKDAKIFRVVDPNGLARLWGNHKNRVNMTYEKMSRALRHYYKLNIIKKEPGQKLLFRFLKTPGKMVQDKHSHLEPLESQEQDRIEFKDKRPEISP
Procedure, shortened: as §1

ELF5 = target: T8, ELF5 (Homo sapiens, UniProt Q9UKW6-2 1-255); details: protein: recombinant; tags: N-terminal GST; dsDNA, one strand shown
T8 sequence: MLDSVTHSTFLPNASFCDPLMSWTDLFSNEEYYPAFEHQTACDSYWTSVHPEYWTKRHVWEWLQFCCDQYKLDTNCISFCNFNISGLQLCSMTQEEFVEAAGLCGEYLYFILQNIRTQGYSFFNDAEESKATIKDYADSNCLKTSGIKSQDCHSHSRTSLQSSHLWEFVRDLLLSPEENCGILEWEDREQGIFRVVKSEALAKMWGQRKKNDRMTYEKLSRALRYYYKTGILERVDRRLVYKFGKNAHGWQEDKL
Procedure, shortened: as §1

ETV3 = target: T9, ETV3 (Homo sapiens, UniProt P41162-2 1-143); details: protein: recombinant; tags: N-terminal GST; dsDNA, one strand shown
T9 sequence: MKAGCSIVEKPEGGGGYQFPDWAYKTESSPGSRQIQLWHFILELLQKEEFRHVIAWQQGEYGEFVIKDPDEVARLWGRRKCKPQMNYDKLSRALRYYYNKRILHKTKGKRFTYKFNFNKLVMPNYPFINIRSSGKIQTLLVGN
Procedure, shortened: as §1

ETV6 = ETV6 (Homo sapiens, UniProt P41212 1-452); details: protein: recombinant; tags: N-terminal GST; dsDNA, one strand shown
ETV6, sequence (P41212 whole entry): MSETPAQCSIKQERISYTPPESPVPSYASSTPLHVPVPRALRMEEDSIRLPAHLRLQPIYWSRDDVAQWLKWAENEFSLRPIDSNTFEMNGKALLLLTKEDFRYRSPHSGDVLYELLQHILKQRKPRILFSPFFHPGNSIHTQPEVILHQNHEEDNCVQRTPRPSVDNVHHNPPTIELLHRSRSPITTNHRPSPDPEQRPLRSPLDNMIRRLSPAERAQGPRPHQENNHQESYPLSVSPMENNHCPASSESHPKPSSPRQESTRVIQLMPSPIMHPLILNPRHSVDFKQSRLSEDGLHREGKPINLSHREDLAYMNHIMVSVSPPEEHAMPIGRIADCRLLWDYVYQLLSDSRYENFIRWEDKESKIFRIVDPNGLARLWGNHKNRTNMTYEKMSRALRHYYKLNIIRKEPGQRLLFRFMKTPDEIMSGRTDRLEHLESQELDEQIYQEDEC
Procedure, shortened: as §1

ELK4 = target: T10, ELK4 (Homo sapiens, UniProt P28324-2 1-405); details: protein: recombinant; tags: N-terminal GST; dsDNA, one strand shown
T10 sequence: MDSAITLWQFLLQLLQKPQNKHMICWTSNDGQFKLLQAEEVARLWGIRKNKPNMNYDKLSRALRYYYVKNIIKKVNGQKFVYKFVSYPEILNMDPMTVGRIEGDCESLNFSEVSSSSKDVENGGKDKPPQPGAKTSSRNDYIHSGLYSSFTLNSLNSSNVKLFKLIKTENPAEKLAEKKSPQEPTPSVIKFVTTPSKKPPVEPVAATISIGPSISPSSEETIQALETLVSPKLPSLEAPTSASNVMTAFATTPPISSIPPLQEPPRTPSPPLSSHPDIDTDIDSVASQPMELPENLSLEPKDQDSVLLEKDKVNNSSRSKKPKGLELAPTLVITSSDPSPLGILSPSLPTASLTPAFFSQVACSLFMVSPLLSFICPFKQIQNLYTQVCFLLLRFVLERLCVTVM
Procedure, shortened: as §1

ETV1 = ETV1 (Homo sapiens, UniProt P50549 1-477); details: protein: recombinant; tags: N-terminal GST; dsDNA, one strand shown
ETV1, sequence (P50549 whole entry): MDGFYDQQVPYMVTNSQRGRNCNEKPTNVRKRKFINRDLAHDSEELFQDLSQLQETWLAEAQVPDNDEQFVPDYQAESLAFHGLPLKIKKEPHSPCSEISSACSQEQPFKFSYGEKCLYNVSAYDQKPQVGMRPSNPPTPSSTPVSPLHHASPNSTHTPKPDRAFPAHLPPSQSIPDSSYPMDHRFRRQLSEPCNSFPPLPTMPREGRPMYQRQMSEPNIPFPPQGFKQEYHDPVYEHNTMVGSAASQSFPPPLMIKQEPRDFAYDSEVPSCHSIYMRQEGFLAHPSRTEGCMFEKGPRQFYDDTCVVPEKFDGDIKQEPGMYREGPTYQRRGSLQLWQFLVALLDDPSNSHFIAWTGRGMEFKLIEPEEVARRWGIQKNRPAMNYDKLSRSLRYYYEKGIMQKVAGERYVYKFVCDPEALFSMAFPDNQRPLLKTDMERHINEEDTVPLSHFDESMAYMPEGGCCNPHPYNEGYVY
Procedure, shortened: as §1

SPDEF = target: T11, SPDEF (Homo sapiens, UniProt O95238 1-335); details: protein: recombinant; tags: N-terminal GST; dsDNA, one strand shown
T11 sequence: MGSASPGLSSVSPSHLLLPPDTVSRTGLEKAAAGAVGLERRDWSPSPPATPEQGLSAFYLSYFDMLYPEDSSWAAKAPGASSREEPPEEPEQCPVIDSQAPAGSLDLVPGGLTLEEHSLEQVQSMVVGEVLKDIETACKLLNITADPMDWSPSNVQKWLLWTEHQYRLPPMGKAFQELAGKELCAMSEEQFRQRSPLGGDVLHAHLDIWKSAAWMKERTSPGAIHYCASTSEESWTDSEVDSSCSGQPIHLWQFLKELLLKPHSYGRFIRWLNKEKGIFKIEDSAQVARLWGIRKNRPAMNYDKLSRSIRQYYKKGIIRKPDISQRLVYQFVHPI
Procedure, shortened: as §1

Sequence | binding signal (FEV) | binding signal (ETV5) | binding signal (HSF1) | binding signal (ELF4) | binding signal (ETV2) | binding signal (ELF3) | binding signal (CRX) | binding signal (ERF) | binding signal (ETV3L) | binding signal (ETS2) | binding signal (ETV7) | binding signal (ELF5) | binding signal (ETV3) | binding signal (ETV6) | binding signal (ELK4) | binding signal (ETV1) | binding signal (SPDEF)
GAACAT | 1.01 fold enrichment (6-mer frequency, TF over GST control) | 1.12 fold enrichment (6-mer frequency, TF over GST control) | 1.81 fold enrichment (6-mer frequency, TF over GST control) | 1 fold enrichment (6-mer frequency, TF over GST control) | 1.01 fold enrichment (6-mer frequency, TF over GST control) | 1.06 fold enrichment (6-mer frequency, TF over GST control) | 1.03 fold enrichment (6-mer frequency, TF over GST control) | 1.1 fold enrichment (6-mer frequency, TF over GST control) | 1.01 fold enrichment (6-mer frequency, TF over GST control) | 1 fold enrichment (6-mer frequency, TF over GST control) | 1.11 fold enrichment (6-mer frequency, TF over GST control) | 1.09 fold enrichment (6-mer frequency, TF over GST control) | 1.08 fold enrichment (6-mer frequency, TF over GST control) | 1.07 fold enrichment (6-mer frequency, TF over GST control) |  |  | 
ATCGCT | 1.06 fold enrichment (6-mer frequency, TF over GST control) | 1.07 fold enrichment (6-mer frequency, TF over GST control) | 1.08 fold enrichment (6-mer frequency, TF over GST control) | 1.15 fold enrichment (6-mer frequency, TF over GST control) |  | 1.05 fold enrichment (6-mer frequency, TF over GST control) | 1.19 fold enrichment (6-mer frequency, TF over GST control) | 1.06 fold enrichment (6-mer frequency, TF over GST control) | 1.05 fold enrichment (6-mer frequency, TF over GST control) | 1.1 fold enrichment (6-mer frequency, TF over GST control) | 1.03 fold enrichment (6-mer frequency, TF over GST control) | 1.05 fold enrichment (6-mer frequency, TF over GST control) | 1.05 fold enrichment (6-mer frequency, TF over GST control) | 1.04 fold enrichment (6-mer frequency, TF over GST control) | 1.06 fold enrichment (6-mer frequency, TF over GST control) | 1.08 fold enrichment (6-mer frequency, TF over GST control) | 1.04 fold enrichment (6-mer frequency, TF over GST control)
